According to PubChem BioAssay:
For some of these results: Entries with a potency or affinity are not part of this list. Active and inactive are the calls of the source.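 How the source made its calls, unless noted: active means calcium signal rise above buffer-control mean plus 5 SD in both duplicates, and also a hit in the primary screen; inactive means the rest.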

Legend:
[1] = test system: TRPC4 beta (transient receptor potential cation channel C4), mouse; assay: activators of mouse TRPC4 channel, confirmation, cell-based, Fluo4 calcium, HEK293 TRPC4beta/mu-opioid, duplicates, 10 µM (AID 2426;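 active means fluorescence ratio normalized to control raised more than 50% in primary screen plus both repeat runs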); conditions: Fluo4 calcium fluorescence, at 10 µM; hits give high values
[2] = test system: transient receptor potential cation channel C4 beta (TRPC4), mouse; assay: activators of mouse TRPC4 channel, confirmation, cell-based, second round, Fluo4, HEK293 TRPC4beta/mu-opioid, 1 µM (AID 2461;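 active means primary screen active and over 50% activation in each of two duplicate runs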); conditions: Fluo4 calcium fluorescence, at 1 µM; hits give high values
[3] = test system: TRPC4 (transient receptor potential cation channel C4 beta), mouse; assay: positive allosteric modulators of mouse TRPC4, confirmation, cell-based, second round, Fluo-4, HEK293 TRPC4beta/mu-opioid, 1 µM (AID 2554;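 active means primary screen hit whose fluorescence ratio, in both repeats, exceeds the weak agonist control mean by 3 SD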); conditions: DAMGO EC20, Fluo-4 calcium flux, at 1 µM; hits give high values
[4] = test system: TRPC4 beta (transient receptor potential cation channel C4), mouse; assay: positive allosteric modulators of mouse TRPC4, confirmation, cell-based, Fluo-4, HEK293 TRPC4beta/mu-opioid (AID 2555;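 active means primary screen hit whose calcium fluorescence ratio, in both repeats, exceeds the weak agonist control mean by 3 SD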); conditions: DAMGO EC20, Fluo-4 calcium flux, at 10 µM; hits give high values
[5] = molecular target: Short transient receptor potential channel 4 (Mus musculus) (UniProt Q9QUQ5); assay: inhibitors of mouse TRPC4 channel, confirmation, cell-based, Fluo4, HEK293 TRPC4beta/mu-opioid (AID 2636;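 active means calcium signal cut by more than 3 SD below the full-agonist control yet still positive, in both repeats and the earlier primary screen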); conditions: DAMGO, Fluo4 calcium flux, at 10 µM; hits give high values
[6] = molecular target: Short transient receptor potential channel 4 (Mus musculus) (UniProt Q9QUQ5); assay: inhibitors of mouse TRPC4 channel, confirmation, cell-based, second round, Fluo4, HEK293 TRPC4beta/mu-opioid, 1 µM (AID 2637;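 active means calcium signal ratio cut to more than 3 SD under the fully stimulated control mean yet still positive, in both repeats and the primary screen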); conditions: Fluo4 calcium flux, DAMGO, at 1 µM; hits give high values
[7] = molecular target: Short transient receptor potential channel 4 (Mus musculus) (UniProt Q9QUQ5); assay: mouse TRPC4 channel activators, dose response, cell-based, HEK293 TRPC4/mu-opioid, Fluo-4 calcium (AID 434937;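 active means primary screen activator hit with a dose response curve and TRPC4 channel activation at any tested dose; inactive means no activation, no dose response, or not a primary hit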)
[8] = molecular target: Short transient receptor potential channel 4 (Mus musculus) (UniProt Q9QUQ5); assay: TRPC4 positive allosteric modulators, dose response, cell-based, HEK293 TRPC4/mu-opioid, Fluo-4 calcium, EC20 DAMGO (AID 434941;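 active means earlier screen potentiator hit that boosts the TRPC4 ion channel at some dose, with a dose response; inactive means no potentiation, no dose response, or not a prior hit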;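 further: calcium entry triggered by an EC20 dose of DAMGO at the co-expressed mu-opioid receptor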)
[9] = molecular target: Short transient receptor potential channel 4 (Mus musculus) (UniProt Q9QUQ5); assay: mouse TRPC4 channel inhibitors, dose response, cell-based, HEK293 TRPC4/mu-opioid, Fluo-4 calcium (AID 434942;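 active means primary screen inhibitor hit that blocks the TRPC4 channel at some tested dose, yielding a dose curve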)
[10] = molecular target: Short transient receptor potential channel 6 (Mus musculus) (UniProt Q61143); assay: inhibition of mouse TRPC6 channel, confirmation, selectivity assay for TRPC4 inhibitor project, cell-based, HEK293, membrane potential dye, duplicate (AID 434948;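 active means active in primary screen and both duplicates, each dropping signal beyond three positive-control SD with fluorescence still positive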); conditions: HEK293 TRPC6, membrane potential dye fluorescence, at 10 µM, stimulated with maximal-effect acetylcholine; hits give high values
[11] = molecular target: Short transient receptor potential channel 6 (Mus musculus) (UniProt Q61143); assay: activation of mouse TRPC6 channel, confirmation, selectivity assay for TRPC4 activator project, cell-based, HEK293, membrane potential dye, duplicate (AID 434950;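 active means membrane potential signal rise above negative control mean plus 3 SD in both duplicates, also active in the earlier TRPC4 screen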); conditions: HEK293 TRPC6, membrane potential fluorescence, at 10 µM; hits give high values
[12] = molecular target: Short transient receptor potential channel 6 (Mus musculus) (UniProt Q61143); assay: TRPC6 potentiation by TRPC4 potentiator hits, confirmation, selectivity assay for TRPC4 potentiator project, HEK293 cells, membrane potential dye, duplicate (AID 434952;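 active means compound raising the membrane signal above positive-control mean plus 3 SD in both repeats, and a primary screen hit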); conditions: HEK293 TRPC6, membrane potential dye fluorescence, at 10 µM, maximal acetylcholine added after compound; hits give high values
[13] = molecular target: Short transient receptor potential channel 4 (Mus musculus) (UniProt Q9QUQ5); assay: calcium flux activators in TRPC4/5HT1a cells, counter-screen for TRPC4 activator project, cell-based, second counter screen, HEK293 TRPC4/5HT1a, Fluo-4 (AID 434977); conditions: Fluo-4 calcium flux, at 10 µM; hits give high values
[14] = calcium flux inhibitors in TRPC4/5HT1a cells, confirmation, counter-screen for TRPC4 inhibitor project, cell-based, second counter screen, HEK293 TRPC4/5HT1a, Fluo-4 (AID 434978;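 active means primary screen active whose calcium signal fell more than 3 SD beyond the full-serotonin control mean in both duplicate plates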;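 on outcome: serotonin given first at submaximal then at maximal dose after compound preincubation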); conditions: Fluo-4 calcium flux, at 10 µM, serotonin added to trigger calcium flux; hits give high values
[15] = test system: TRPC4 (mouse), co-expressed with 5HT1a in HEK293; assay: calcium flux potentiators in TRPC4/5HT1a cells, confirmation, counter-screen for TRPC4 potentiator project, cell-based, second counter screen, HEK293 TRPC4/5HT1a, Fluo-4 (AID 434979;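 active means signal rise over 3 SD above mean of control wells given weak agonist, in both repeats and first screen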); conditions: Fluo-4 calcium flux, at 10 µM, serotonin added at its EC20 dose; hits give high values
[16] = calcium flux activation in mu-opioid HEK293 cells, confirmation, counter-screen for TRPC4 activator project, cell-based, HEK293 mu-opioid receptor line (AID 449723;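 active means hit in primary screen, with calcium signal over 5 SD above buffer well mean in both duplicates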;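 further: counter screen cells carry the mu-opioid receptor alone and lack TRPC4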); conditions: Fluo-4 calcium fluorescence, at 10 µM; hits give high values
[17] = calcium flux enhancement in mu-opioid HEK293 cells, confirmation, counter-screen for TRPC4 allosteric potentiator project, cell-based, HEK293 mu-opioid receptor line (AID 449724;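 active means calcium signal rise more than 3 SD above the low-dose agonist control mean, in both duplicate plates and the primary screen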); conditions: Fluo-4 calcium flux, at 10 µM, compound added before EC20 DAMGO stimulus; hits give high values

Chain of Short transient receptor potential channel 6 (Mus musculus) (Q61143 whole entry, looked up): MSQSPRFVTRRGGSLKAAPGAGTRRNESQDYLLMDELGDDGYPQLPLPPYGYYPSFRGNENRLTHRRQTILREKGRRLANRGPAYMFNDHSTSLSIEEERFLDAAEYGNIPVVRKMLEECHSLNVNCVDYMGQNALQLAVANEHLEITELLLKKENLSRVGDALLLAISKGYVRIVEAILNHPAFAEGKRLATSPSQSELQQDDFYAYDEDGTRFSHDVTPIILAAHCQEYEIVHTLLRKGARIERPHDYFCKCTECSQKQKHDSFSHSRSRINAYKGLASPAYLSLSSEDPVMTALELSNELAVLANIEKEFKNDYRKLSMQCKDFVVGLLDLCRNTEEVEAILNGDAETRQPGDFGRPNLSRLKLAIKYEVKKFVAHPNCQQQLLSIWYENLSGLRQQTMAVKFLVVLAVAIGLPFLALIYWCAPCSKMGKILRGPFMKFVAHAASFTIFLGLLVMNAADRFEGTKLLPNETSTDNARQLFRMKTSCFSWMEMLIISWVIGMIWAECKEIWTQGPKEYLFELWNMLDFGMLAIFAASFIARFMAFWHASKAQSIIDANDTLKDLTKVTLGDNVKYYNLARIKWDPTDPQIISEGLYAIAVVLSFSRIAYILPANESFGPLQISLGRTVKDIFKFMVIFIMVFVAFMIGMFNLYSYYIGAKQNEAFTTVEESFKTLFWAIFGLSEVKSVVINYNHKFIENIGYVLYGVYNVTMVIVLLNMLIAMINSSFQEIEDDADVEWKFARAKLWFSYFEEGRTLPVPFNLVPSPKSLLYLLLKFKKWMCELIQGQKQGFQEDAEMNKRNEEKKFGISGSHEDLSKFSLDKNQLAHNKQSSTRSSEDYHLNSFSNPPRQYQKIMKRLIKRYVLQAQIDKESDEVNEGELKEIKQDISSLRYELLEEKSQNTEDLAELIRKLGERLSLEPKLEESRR
Chain of Short transient receptor potential channel 4 (Mus musculus) (Q9QUQ5 whole entry, looked up): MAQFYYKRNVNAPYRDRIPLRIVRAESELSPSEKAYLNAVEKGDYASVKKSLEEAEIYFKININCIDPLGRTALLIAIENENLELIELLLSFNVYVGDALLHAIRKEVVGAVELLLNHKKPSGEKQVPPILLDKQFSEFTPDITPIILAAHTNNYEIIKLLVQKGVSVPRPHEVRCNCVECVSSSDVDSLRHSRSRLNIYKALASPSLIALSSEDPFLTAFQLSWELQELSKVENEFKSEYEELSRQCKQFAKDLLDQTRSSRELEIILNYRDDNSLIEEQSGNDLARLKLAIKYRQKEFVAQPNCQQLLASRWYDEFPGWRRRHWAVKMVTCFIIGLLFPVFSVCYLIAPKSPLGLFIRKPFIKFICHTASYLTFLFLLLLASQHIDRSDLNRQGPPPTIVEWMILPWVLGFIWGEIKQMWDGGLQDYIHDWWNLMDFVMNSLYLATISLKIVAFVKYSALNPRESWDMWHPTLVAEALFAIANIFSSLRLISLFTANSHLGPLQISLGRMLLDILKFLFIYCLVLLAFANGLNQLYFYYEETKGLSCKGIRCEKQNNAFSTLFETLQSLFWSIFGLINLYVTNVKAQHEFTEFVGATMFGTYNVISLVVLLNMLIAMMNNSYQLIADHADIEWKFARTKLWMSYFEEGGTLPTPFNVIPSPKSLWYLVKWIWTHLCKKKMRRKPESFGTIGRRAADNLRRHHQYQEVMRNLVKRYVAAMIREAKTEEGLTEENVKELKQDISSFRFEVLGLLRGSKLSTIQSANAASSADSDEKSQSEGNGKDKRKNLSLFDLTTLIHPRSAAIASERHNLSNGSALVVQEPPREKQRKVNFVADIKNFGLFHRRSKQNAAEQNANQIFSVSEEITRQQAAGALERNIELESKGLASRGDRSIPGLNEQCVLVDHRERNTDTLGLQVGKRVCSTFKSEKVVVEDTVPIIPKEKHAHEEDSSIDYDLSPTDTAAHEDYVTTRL

Cc1ccc(Cl)cc1N1CCN(Cc2nc3c(c(=O)[nH]c(=O)n3C)n2Cc2ccccc2F)CC1
active: potentiation [15] 25.8%
inactive: outcome [1] | outcome [2] | outcome [3] | outcome [4] | outcome [5] | outcome [6] | outcome [7] | outcome [8] | outcome [9] | outcome [10] | outcome [11] | outcome [12] | outcome [13] | outcome [14] | outcome [16] | outcome [17]

CCN(CC)CCN(Cc1cc2cc3c(cc2[nH]c1=O)OCCO3)C(=O)NC1CCCCC1
inactive: outcome [1] | outcome [2] | outcome [3] | outcome [4] | outcome [5] | outcome [6] | outcome [7] | outcome [8] | outcome [9] | outcome [10] | outcome [11] | outcome [12] | outcome [13] | outcome [14] | outcome [15] | outcome [16] | outcome [17]

O=C(/C=C/c1ccccc1Cl)N(c1ccccn1)C1CCCCC1
inactive: outcome [1] | outcome [2] | outcome [3] | outcome [4] | outcome [5] | outcome [6] | outcome [7] | outcome [8] | outcome [9] | outcome [10] | outcome [11] | outcome [12] | outcome [13] | outcome [14] | outcome [15] | outcome [16] | outcome [17]

Cc1nn2c(N3CCN(C)CC3)c3c(nc2c1-c1ccccc1)CCCC3
inactive: outcome [1] | outcome [2] | outcome [3] | outcome [4] | outcome [5] | outcome [6] | outcome [7] | outcome [8] | outcome [9] | outcome [10] | outcome [11] | outcome [12] | outcome [13] | outcome [14] | outcome [15] | outcome [16] | outcome [17]

COc1ccc(OC)c(Nc2c3c(nc4ccccc24)CCC3)c1
active: inhibition [5] 67% | inhibition [14] 30.5%
inactive: outcome [1] | outcome [2] | outcome [3] | outcome [4] | outcome [6] | outcome [7] | outcome [8] | outcome [9] | outcome [10] | outcome [11] | outcome [12] | outcome [13] | outcome [15] | outcome [16] | outcome [17]

COc1ccccc1N1CCN(Cc2cc(=O)c(OCC(=O)NC3CCCC3)co2)CC1
inactive: outcome [1] | outcome [2] | outcome [3] | outcome [4] | outcome [5] | outcome [6] | outcome [7] | outcome [8] | outcome [9] | outcome [10] | outcome [11] | outcome [12] | outcome [13] | outcome [14] | outcome [15] | outcome [16] | outcome [17]

CC(C)OC(=O)C1CC=CCC1C(=O)Nc1ccc(Cl)cc1 (stereo not drawn)
inactive: outcome [1] | outcome [2] | outcome [3] | outcome [4] | outcome [5] | outcome [6] | outcome [7] | outcome [8] | outcome [9] | outcome [10] | outcome [11] | outcome [12] | outcome [13] | outcome [14] | outcome [15] | outcome [16] | outcome [17]

CCOC(=O)C(=NC1CCS(=O)(=O)C1)NNc1ccccc1Cl (stereo not drawn)
active: potentiation [4] 85% | potentiation [15] 64.7%
inactive: outcome [1] | outcome [2] | outcome [3] | outcome [5] | outcome [6] | outcome [7] | outcome [8] | outcome [9] | outcome [10] | outcome [11] | outcome [12] | outcome [13] | outcome [14] | outcome [16] | outcome [17]

Cc1cc(SCC(=O)c2cccc([N+](=O)[O-])c2)nc(=O)[nH]1
inactive: outcome [1] | outcome [2] | outcome [3] | outcome [5] | outcome [6] | outcome [7] | outcome [8] | outcome [9] | outcome [10] | outcome [11] | outcome [12] | outcome [13] | outcome [14] | outcome [16] | outcome [17]
active: potentiation [4] 23% | potentiation [15] 57.9%

CCn1c(C)nc2cc(C(=O)N/N=C/c3cccc(O)c3O)ccc21
active: potentiation [3] 79% | potentiation [4] 50% | potentiation [15] 23%
inactive: outcome [1] | outcome [2] | outcome [5] | outcome [6] | outcome [7] | outcome [8] | outcome [9] | outcome [10] | outcome [11] | outcome [12] | outcome [13] | outcome [14] | outcome [16] | outcome [17]

CN(C(=O)COC(=O)c1sc2ccccc2c1Cl)C1CCCCC1
inactive: outcome [1] | outcome [2] | outcome [3] | outcome [5] | outcome [6] | outcome [7] | outcome [8] | outcome [9] | outcome [10] | outcome [11] | outcome [12] | outcome [13] | outcome [14] | outcome [16] | outcome [17]
active: potentiation [4] 36% | potentiation [15] 64.8%

CCOc1ccc(-n2cnnn2)cc1S(=O)(=O)NCc1ccccc1
inactive: outcome [1] | outcome [2] | outcome [3] | outcome [4] | outcome [5] | outcome [6] | outcome [7] | outcome [8] | outcome [9] | outcome [10] | outcome [11] | outcome [12] | outcome [13] | outcome [14] | outcome [15] | outcome [16] | outcome [17]

CCN1CCN(c2ccc(S(=O)(=O)N3CCCCC3)cc2NC(=O)c2cccc(C(F)(F)F)c2)CC1
active: potentiation [4] 21% | potentiation [15] 21.1%
inactive: outcome [1] | outcome [2] | outcome [3] | outcome [5] | outcome [6] | outcome [7] | outcome [8] | outcome [9] | outcome [10] | outcome [11] | outcome [12] | outcome [13] | outcome [14] | outcome [16] | outcome [17]

CCn1c(CN2CCN(C(c3ccccc3)c3ccccc3)CC2)nc2c1c(=O)n(C)c(=O)n2C
active: potentiation [15] 18.4%
inactive: outcome [1] | outcome [2] | outcome [3] | outcome [4] | outcome [5] | outcome [6] | outcome [7] | outcome [8] | outcome [9] | outcome [10] | outcome [11] | outcome [12] | outcome [13] | outcome [14] | outcome [16] | outcome [17]
